Cruzain inh Det = qHTS Assay for Promiscuous and Specific Inhibitors of Cruzain (with detergent). 0.43% of 200,000 active. purified cruzain, Z-FR-AMC fluorescence, 0.01% Triton. AID 1478, 2009. Potency, µM, for inactives: max response, negative = inhibition, hits mostly inhibitors. Cruzipain (Trypanosoma cruzi), P25779;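 note: plate controls were neutral wells for no effect and buffer without enzyme for full effect; nearly all actives have a fitted effect of over 40% in size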
Target sequence (P25779 123-467 limits assumed): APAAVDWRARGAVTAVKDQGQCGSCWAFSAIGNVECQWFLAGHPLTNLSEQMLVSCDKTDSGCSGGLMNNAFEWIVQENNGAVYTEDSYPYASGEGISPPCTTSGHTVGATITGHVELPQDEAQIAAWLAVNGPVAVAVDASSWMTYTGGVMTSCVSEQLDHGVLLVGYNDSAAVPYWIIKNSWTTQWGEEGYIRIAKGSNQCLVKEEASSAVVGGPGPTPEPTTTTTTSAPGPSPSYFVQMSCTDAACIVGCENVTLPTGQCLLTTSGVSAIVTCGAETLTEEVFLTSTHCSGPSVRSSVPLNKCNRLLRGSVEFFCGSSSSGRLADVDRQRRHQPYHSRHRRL
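Read-out: AMC fluorescence (360 nm excitation, 450 nm emission), four reads over 2 min, first-to-third difference used. Conditions: cruzain 1.5 nM, Z-FR-AMC 2 uM, pH 5.5 acetate, 5 mM DTT, 0.01% Triton X-100.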
Cruzain inh noDet = qHTS Assay for Promiscuous and Specific Inhibitors of Cruzain (without detergent) | Potency, µM, for inactives: max response, negative = inhibition, usual class: inhibitors | purified cruzain, Z-FR-AMC fluorescence, no detergent | 2.3% of 200,000 active | Cruzipain (Trypanosoma cruzi), P25779;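 note: plate controls were enzyme without inhibitor for no effect and buffer without enzyme for full effect; nearly all actives have a fitted effect of over 40% in size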
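Detergent-free condition (0.00005% Triton X-100) in acetate buffer pH 5.5 with DTT. 1.5 nM enzyme and compound were pre-mixed 15 min, then 2 uM Z-FR-AMC substrate added; reaction progress from fluorescence change between first and third reads (60 s).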
* = called active by the depositor; u = inconclusive. Most compounds without a hit are left out; they make up all but 2.5% or so of the library. Calls come from the whole dose curve; as a rule, active = well fitted curve in the direction sought with a large enough effect; inconclusive = small, poorly fitted or top-dose-only effect, or another doubt; inactive = no such curve, though single readings can be large; an effect the other way counts as inactive or inconclusive. Potency is the fitted concentration of half-maximal effect.

SMILES	Cruzain inh Det	Cruzain inh noDet
CC(=O)Nc1ccc(NC(=O)C(NC(=O)C2CCC(C)CC2)C(C)C)cc1 (configuration not stated)	3%	8%
COc1ccc(S(=O)(=O)N(CC(=O)NCCSc2ccc(C)cc2)c2ccc(C)cc2)cc1	1%	0%
Nc1ccc(-c2nc3ccc(-c4nc5ccc(N)cc5[nH]4)cc3[nH]2)cc1	14µM*	25µM*
COc1ccc(OC)c(Nc2nc(C3CC3)nc3c2nnn3Cc2ccccc2)c1	-10%	-5%
CCOC(=O)COc1ccccc1-c1ccno1	u	25µM*
O=C(NCc1ccco1)C(Cc1ccccc1)N1C(=O)C2C3C=CC(C3)C2C1=O (configuration not stated)	25µM*	-30%
Cc1nc(NC(=O)c2ccccc2)sc1-c1csc(Nc2ccc(F)cc2)n1	-3%	16µM*
c1ccc2c(c1)[nH]c1cnccc12	-10%	-15%
Cc1ccc(C(=O)NCCSc2c(C)[nH]c3ccccc23)cc1[N+](=O)[O-]	-8%	-2%
S=C(NCc1ccncc1)Nc1cccc(Cl)c1	-1%	13%
Cc1ccc(-c2nnn(CC(=O)N(c3ccc(F)cc3)C(C(=O)NC(C)(C)C)c3ccco3)n2)o1 (configuration not stated)	2%	9%
Cc1ccc(OCC(=O)Nc2ccc3nc(Nc4cccc(Cl)c4)cc(C)c3c2)cc1	3%	20µM*
CCOc1ccc(C2Nc3cccc4cccc(c34)N2)cc1OC	-14%	-9%
COc1cc(C2=N/C(=C\c3ccccc3)C(=O)O2)cc(OC)c1OC	3%	-8%
CCn1cc2c(n1)-c1c(oc(C(=O)Nc3cccc(C(F)(F)F)c3)c1C)CC2	-12%	-3%
CCn1cc(C(=O)N2CCN(c3ccccc3OC)CC2)c(=O)c2cc(S(=O)(=O)N3CCC(C)CC3)ccc21	-8%	u
COc1ccc(/C=C(\C#N)C(=O)Nc2cc(S(=O)(=O)N3CCCCC3)ccc2N2CCCCC2)cc1	-2%	4µM*
C=CCn1c(-c2cccc(Cl)c2)n[nH]c1=S	-6%	12%
Cc1ccc(C(=O)Nc2ncc(Cc3ccccc3)s2)o1	-2%	-6%
O=C(COc1ccccc1[N+](=O)[O-])N/N=C/c1ccc(O)cc1	-5%	-7%
O=C(Nc1ccc(F)cc1)c1ccc(COc2ccccc2)cc1	-1%	13µM*
C=CCOc1cccc(/C=N/NC(=O)CN(c2cc(Cl)ccc2OC)S(=O)(=O)c2ccc(C)c([N+](=O)[O-])c2)c1	-1%	u
O=C(Nc1ccc(F)cc1F)c1ccc(CN2CC(=O)N3CCCCC3C2=O)cc1 (configuration not stated)	0%	-2%
CCC12CN3CC(CC)(CN(C1)C3c1ccc(OCc3ccccc3)cc1)C2=O (configuration not stated)	0%	2%
COc1cccc(/C=N/NC(=O)c2ccc(OCc3cccc(Br)c3)cc2)c1	0%	u
SMILES	Cruzain inh Det	Cruzain inh noDet
O=C(N1CCOCC1)C1(c2ccccc2)CCNCC1	7%	-2%
Oc1ccc(C2Nc3cccc4cccc(c34)N2)c(O)c1	u	16µM*
CCOc1ccccc1NC(=O)C1CCN(S(=O)(=O)c2cc(Br)cc3c2N(C(C)=O)CC3)CC1	-1%	1%
COc1cccc(C(=O)NCC(=O)OCC(=O)Nc2cc(OC)c([N+](=O)[O-])cc2C)c1	22µM*	u
Cc1ccc(C)n1-c1nnc(N2CCCC(C(=O)Nc3ccc(C(C)C)cc3)C2)s1 (configuration not stated)	-6%	-13%
COC(=O)CSc1nc2ccc(NC(=O)CSc3nnnn3Cc3ccccc3)cc2s1	-11%	7%
O=C(Cn1cnc2sc(-c3ccccc3)cc2c1=O)NCc1ccccc1	1%	16µM*
COc1ccc(NC(=O)CSc2nc(O)cc(=O)n2C)cc1	-25%	16µM*
COC(=O)c1cccc(C23CC4(C2)[C@H](CN(Cc2ccc(-c5ccccc5)cc2)[C@@H]4c2ccccc2)C3c2ccc(C(F)(F)F)cc2)c1 (some centres not stated)	-2%	25µM*
COc1ccc(-c2cc(C(=O)Nc3cccc(C(C)=O)c3)no2)cc1OC	-1%	-10%
COc1ccc(OC)c(NC(=O)C2CCCN(S(=O)(=O)c3ccc4[nH]c(=O)ccc4c3)C2)c1 (configuration not stated)	-4%	29%
O=[N+]([O-])c1ccc(N2CCN(S(=O)(=O)c3ccccc3)CC2)cc1NCC1CCCO1 (configuration not stated)	-4%	12%
Nc1nc(SCC(=O)Nc2ccc3c(c2)CCC3)n[nH]1	-2%	-17%
Cc1c(C)n(Cc2ccccc2)c2ccc(C(=O)NCc3ccccc3F)cc12	1%	u
O=C(COC(=O)[C@H](Cc1c[nH]c2ccccc12)NC(=O)c1ccc(Cl)cc1)Nc1ccc2c(c1)OCO2	3.5µM*	20µM*
NC(=S)N/N=C\c1ccccc1OCc1ccccc1	3.2µM*	1.3µM*
CCOc1ccccc1Nc1sc(C(=O)c2ccccc2)c(N)c1S(=O)(=O)c1ccc(C)cc1	2%	u
CC(=O)N1c2ccc(S(=O)(=O)NCC3CCC(C(=O)NCCC(C)C)CC3)cc2CC1C (configuration not stated)	0%	11%
Cc1ccc(C(=O)NCCc2nc3ccccc3[nH]2)cc1[N+](=O)[O-]	4.5µM*	16%
O=C(Nc1cnn(C23CC4CC(CC(C4)C2)C3)c1)c1cc(-c2ccccc2)on1	-7%	u
CCN(c1ccccc1)S(=O)(=O)c1nnc(NC(=O)COc2cccc(C)c2)s1	-2%	8%
COc1ccc(S(=O)(=O)c2c(Nc3ccc(C)cc3C)sc(C(=O)c3ccc(F)cc3)c2N)cc1	-1%	5µM*
CC(C)(C)c1ccc(C(=O)Nc2ccc(Cl)cc2C(=O)c2ccccc2)cc1	-2%	-14%
CCOC(=O)c1ccc(NC(=O)Cn2nc(SC)c(S(=O)(=O)c3ccc(Cl)cc3)c2N)cc1	-2%	-28%
Cc1ccc(NC(=O)CSc2ncc3c(n2)-c2ccccc2N(C)S3(=O)=O)c(Cl)c1	3%	-4%
SMILES	Cruzain inh Det	Cruzain inh noDet
O=C1NC(=O)/C(=C\c2ccccc2Oc2ccc(F)c(F)c2)S1	-7%	25µM*
CCOC(=O)c1c(NC(=O)C2c3ccccc3Oc3ccccc32)sc2c1CCC(CC)C2 (configuration not stated)	-1%	14%
COc1cc(C2c3c(oc4ccccc4c3=O)C(=O)N2Cc2ccc(C)cc2)ccc1O (configuration not stated)	0%	-3%
Cc1ccc2[nH]c(-c3ccccc3)cc(=O)c2c1	1%	-11%
CCc1ccc(/C=C(\Cl)c2nc3cc(Cl)ccc3c(=O)[nH]2)cc1	0%	10µM*
CCOC(=O)c1c(NC(=O)c2cc(-c3ccc(OC)cc3)on2)sc(C)c1C	-2%	-10%
FC(F)(F)c1ccc(Cl)c(N/N=C/c2ccc(N3CCOCC3)s2)c1	-10%	10µM*
CCSc1nnc(NC(=O)c2cc3c(s2)CCCC3)s1	9%	7.9µM*
CCc1nnc(NC(=O)CN2CCN(c3nc(-c4ccccc4)cs3)CC2)s1	-3%	u
COC(=O)/C(=C/c1ccco1)NC(=O)c1ccccc1	-11%	7%
COc1ccc(NC(=O)c2sc3cc(C(F)(F)F)cnc3c2-c2cccs2)cc1	3%	-4%
Cc1cc(C)c(S(=O)(=O)Nc2ccc(-c3ccc(N4CCC(C)CC4)nn3)cc2)cc1C	-4%	-27%
Cc1cccc(Cn2c(=O)n(Cc3ccccc3)c(=O)c3sc4ccccc4c32)c1	0%	2%

Bioassay records deposited in PubChem by National Center for Advancing Translational Sciences (NCATS).
